Measured values reported in PubChem BioAssay AID1987 (The Scripps Research Institute Molecular Screening Center, 2009).
Screen size: about 320,000 compounds; about 560 (0.17%) were called active. Only a selection was taken, and actives are over-represented in it overall. Unmarked numbers belong to inactive results.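 How the source made its calls: active means inhibition above the campaign's mean inhibition across all tested compounds plus 3 SD (cut at about 9.5% in these data); inactive means the rest.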

Biological target: Serine/threonine-protein phosphatase 5 (Homo sapiens) (UniProt P53041)
Sequence (P53041 whole entry, looked up): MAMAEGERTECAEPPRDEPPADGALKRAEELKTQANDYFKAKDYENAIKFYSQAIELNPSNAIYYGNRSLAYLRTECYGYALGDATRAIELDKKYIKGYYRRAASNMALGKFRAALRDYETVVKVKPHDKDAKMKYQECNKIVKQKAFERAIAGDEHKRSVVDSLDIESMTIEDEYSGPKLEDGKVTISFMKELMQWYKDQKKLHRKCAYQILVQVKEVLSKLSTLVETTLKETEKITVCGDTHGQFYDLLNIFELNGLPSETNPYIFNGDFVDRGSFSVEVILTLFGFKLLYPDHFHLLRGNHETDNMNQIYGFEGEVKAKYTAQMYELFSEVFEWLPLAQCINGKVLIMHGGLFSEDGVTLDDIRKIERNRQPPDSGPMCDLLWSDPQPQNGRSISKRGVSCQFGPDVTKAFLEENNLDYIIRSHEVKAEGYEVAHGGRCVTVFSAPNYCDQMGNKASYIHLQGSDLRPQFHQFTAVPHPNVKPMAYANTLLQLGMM
Test: PP5 phosphatase inhibitors, primary screen, biochemical, fluorescence (AID 1987);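 further: 0% = DMSO only and 100% = 100 µM cantharidin control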
Conditions: purified PP5c, OMFP substrate fluorescence; at 6.7 µM; stronger effect = higher value

Q: With `O=C(O)c1ccccc1NC(=O)C1C2CCC(O2)C1C(=O)O` (stereo not given) as the compound, how does the inhibition read?
A: Its inhibition is 41.3% (active).

Q: With `CCOP(=O)(OCC)C(NC(=O)NC)C(N)=O` (stereo not given) as the compound, how does the inhibition read?
A: Its inhibition is -0.58%.

Q: For `C[N+]12CN3CN(CN(C3)C1)C2`, which inhibition is on record?
A: The inhibition was -1.24%.

Q: How did the inhibition turn out when `CC(c1ccccc1)(c1ccccc1)c1ccncc1` was run?
A: Its inhibition is -0.19%.

Q: How did the inhibition turn out when `Cc1cc(C)cc(NC(=S)NC2CC3CCCC(C2)N3Cc2cccs2)c1` (stereo not given) was run?
A: The inhibition was 4.69%.
